Compounds with a hit are over-represented: about 2.5% of the library has one in this group of screens.
CRFBP-R2 agonist – agonists of human CRF-binding protein/CRF-R2 receptor complex; activation, % at 13.2 µM; HEK293 CRF-R2/CRF-BP, calcium dye fluorescence (FLIPR); percent of saturating CRF peptide response; 350,000 compounds, 0.46% hits; AID 588473;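 active = activation of at least 50%, plus an integration ratio under a set limit after plate pattern correction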;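 note: plate controls were neutral control wells without compound for no effect and CRF at EC100 for full effect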
SKN-1 block – inhibitors of C. elegans SKN-1; inhibition, % at 21.8 µM; C. elegans VP596 Pgst-4::GFP/RFP ratio, acrylamide-induced, 24 h; 360,000 compounds, 0.49% hits;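 active = interference check ratio from 0.5 to 1.5 plus GFP to RFP signal ratio inhibition reaching or exceeding a fixed threshold, cut at about 30% in these data, passing the limit was not always enough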
iPSC survival up – enhancers of human iPSC single-cell survival | AID 602274 | survival enhancement, % at 20 µM | 360,000 compounds, 0.044% hits | hiPSC single-cell survival, ATPlite luminescence; 100% = ROCK inhibitor wells, 0% = DMSO; in the data active = survival enhancement above about 18%;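 note: cells exposed to compounds for 16 hours before the ATP read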
H9c2 protect – myocardial damage modulation in H9c2 cells; H9c2 cardiomyocytes, H2O2 injury protection, ATPLite, 2 h; protection from H2O2 cell death, % at 20 µM; 360,000 compounds, 0.63% hits;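 active = compounds giving at least 50% protection of heart cells from peroxide-induced death in the single-dose screen, raw or plate-pattern-corrected value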;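 note: 0% = DMSO wells with peroxide and 100% = DMSO wells without peroxide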
CRFBP-R2 block – blocks CRF-induced signaling of the CRF-BP/CRF-R2 complex | HEK293 CRF-R2/CRF-BP, CRF-induced calcium fluorescence | AID 588475 | 350,000 compounds, 0.59% hits | inhibition, % at 11.8 µM;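 active = inhibition of the ligand-induced calcium signal above about 50% at the single tested concentration, limit read from the data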
H9c2 TAG inh – reduces triacylglycerol accumulation in H9c2 cells | inhibition, % at 12.5 µM | Nile Red lipid (TAG) fluorescence; cells loaded with 200 µM oleic acid | 230,000 compounds, 0.66% hits;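 active = pattern-corrected inhibition of lipid staining of at least 50% with the nuclear-stain viability signal not falling by more than 50%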;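 note: 0% = DMSO wells and 100% = triacsin C control wells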
TAG conf – triacylglycerol accumulation inhibition, confirmation; inhibition, % at 12.5 µM; H9c2 lipid accumulation, Nile Red fluorescence; cells loaded with 200 µM oleic acid; 990 compounds, 71% hits; shares compounds with H9c2 TAG inh;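 active = mean inhibition across replicates of 40% or more; inactive = mean inhibition below 40%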;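 note: plate controls were DMSO only wells for no effect and Triacsin C treated wells for full effect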
* marks the source's active call; other numbers are inactive results; ! = not confirmed by another sample.

For CCOc1c(Br)cc(CNC2CCCCCCC2)cc1OC the results were CRFBP-R2 agonist 1, SKN-1 block 0, iPSC survival up 0, H9c2 protect -15, CRFBP-R2 block -34, H9c2 TAG inh 70* and TAG conf 80*.
Cc1oc2cc([N+](=O)[O-])c(O)c([N+](=O)[O-])c2c1C(=O)c1ccc(Cl)cc1 was read as CRFBP-R2 agonist -2, SKN-1 block 7, iPSC survival up -1, H9c2 protect -11, CRFBP-R2 block 38 and H9c2 TAG inh 1.
`Cc1ccc2c(c1)-c1c(cnn1CC(=O)Nc1ccccc1N1CCN(C)CC1)CO2` gave CRFBP-R2 agonist -1, SKN-1 block 5, iPSC survival up -3, H9c2 protect 38, CRFBP-R2 block -15, H9c2 TAG inh 53* and TAG conf 51*.
CC1(Cc2cccc(F)c2)C(=O)Nc2ccc(-c3cccnc3)cc21 (stereo not drawn) was read as SKN-1 block 14, iPSC survival up 0, H9c2 protect -3 and H9c2 TAG inh -27.
CC(C)c1ccc(NC(=O)Nc2nc(C(N)C3CCCCC3)cs2)cc1 (stereo not drawn) was read as SKN-1 block 21, iPSC survival up -4, H9c2 protect -28, H9c2 TAG inh 130* and TAG conf 133*.
For Cc1ccc(C(=O)OCC(=O)Nc2cccc(S(=O)(=O)NC3=NCCCCC3)c2)c(C)c1 the results were CRFBP-R2 agonist -1, SKN-1 block -6, iPSC survival up 1, H9c2 protect -5, CRFBP-R2 block -11, H9c2 TAG inh 78* and TAG conf 12.
Cc1cc(OCC(=O)Nc2ccc3oc(=O)ccc3c2)ccc1Cl was read as CRFBP-R2 agonist 0, SKN-1 block 5, iPSC survival up 0, H9c2 protect 3 and CRFBP-R2 block -2.
COCCN(Cc1ccccc1)C(=O)C1CCN(C(=O)Nc2ccccc2)CC1 was read as CRFBP-R2 agonist 0, SKN-1 block -23, iPSC survival up 0, H9c2 protect 0, CRFBP-R2 block 6, H9c2 TAG inh 54* and TAG conf 45*.
Screening CCc1ccc(NC(=O)CSc2nc(CSc3ccc(C)cc3)cc(=O)[nH]2)cc1 returned CRFBP-R2 agonist -1, SKN-1 block 7, iPSC survival up 0, H9c2 protect -3, CRFBP-R2 block 10 and H9c2 TAG inh 0.
Screening COC(=O)CCCC1=CC2=C(c3ccccc3)C(=O)C(C)(OC(=O)C3CCCC3)C(=O)C2=CN1CCN1CCOCC1 (stereo not drawn) returned CRFBP-R2 agonist 1, SKN-1 block 13, iPSC survival up -3, H9c2 protect 12, CRFBP-R2 block 3 and H9c2 TAG inh -36.
`O=C(COC(=O)CSc1nnc(-c2ccc(Cl)cc2)o1)Nc1cc(Cl)ccc1Cl` gave CRFBP-R2 agonist 4, SKN-1 block 2, iPSC survival up 0, H9c2 protect -1, CRFBP-R2 block 40 and H9c2 TAG inh -5.
COc1ccc(N/N=C(C)/C(=N/O)C(=O)Nc2ccccc2)cc1 was read as CRFBP-R2 agonist 1, SKN-1 block 8, iPSC survival up 0, H9c2 protect -11, CRFBP-R2 block -39 and H9c2 TAG inh -7.
Screening COc1ccc(C[C@H]2CN3C(=NC[C@@H]3Cc3ccc(O)cc3)N2CCNC(=O)c2ccc(C)c(Br)c2)cc1 returned CRFBP-R2 agonist 0, SKN-1 block -7, iPSC survival up -4, H9c2 protect 1, CRFBP-R2 block -1, H9c2 TAG inh 62* and TAG conf 49*.
`CCCCN(C(=O)c1ccncc1)c1c(N)n(CCC)c(=O)[nH]c1=O` gave CRFBP-R2 agonist 0, SKN-1 block -14, iPSC survival up -2, H9c2 protect 3, CRFBP-R2 block -3 and H9c2 TAG inh -32.

Screening results deposited in PubChem by Sanford-Burnham Center for Chemical Genomics.
